From PubChem BioAssay AID720650 (Broad Institute, 2013) come the findings set out here.

A number with no mark means an inactive call. Calls of active or inactive are those of the source. No rule for the calls is given here.

The nature of this assay: Biochemical counterscreen for C difficile toxins, absence of UDPG, inhibitor dose response (AID 720650). The note with it: series mostly up to 19.5 µM. A general note: The purpose of a counterscreen is to sort out artefacts and off-target activity.
On to `COC(=O)CN1C(C)=Nc2ccc(Br)cc2C1c1ccccc1` (stereo not drawn), for which the AC50 entry is “inactive”.
To `CC(C)Cc1cc(C(=O)N2CCCC(CO)(Cc3ccc(F)cc3)C2)no1` (stereo not drawn) belongs “inactive”.
To `CC(=O)Nc1ccccc1O` belongs 18.4 µM (active); to `O=C(NCc1ccncc1)[C@@H]1CCCN1C(=O)[C@@H]1CCCN1`, “inactive”; to `Cc1nc(S(=O)(=O)N(C)Cc2ccccc2)c(C#N)c(C)c1Cl`, “inactive”.
To `COCCNc1cc(N)c([N+](=O)[O-])cc1[N+](=O)[O-]` belongs “inactive”; to `CC(=O)c1ccc(NC(=O)CNCC(c2ccccc2)N(C)C)cc1` (stereo not drawn), “inactive”; to `Cc1cccc2sc(NNC(=O)C3COc4ccccc4O3)nc12` (stereo not drawn), 0.294 µM (active).
In the case of `COc1ccc(/C=C2/C(=O)C(C)(C(C)C)CCC2C)cc1` (stereo not drawn), the AC50 result is “inactive”.
As for `O=CN(c1ccccc1)c1ccc2ccccc2c1`, the entry is “inactive”; as for `CCNC(=O)C[C@H]1CC[C@@H]2[C@@H](COc3ccc(NC(=O)c4ccc5c(c4)OCO5)cc3C(=O)N2C)O1`, above 39 µM.
As to `Nc1ccc(N=Nc2ccc(O)cc2)c(N)n1`, the AC50 was 7.86 µM (active).
Turning to `CSc1ccccc1NC(=O)C1=CC(c2ccc(C)cc2)=NS(=O)(=O)N1C`, the AC50 result is “inactive”.
As to `COc1ccc(NC(=O)c2cc(S(=O)(=O)N3CCc4ccccc43)cn2C)cc1OC`, the AC50 result is “inactive”.
To `CNC(=O)C1CCN(S(=O)(=O)c2c(C)noc2/C=C/c2cccc(OC)c2)CC1` belongs “inactive”.
To `COC(=O)C[C@@H]1CC[C@@H]2[C@H](COC[C@H](O)CN2C(=O)Nc2ccccc2OC)O1` belongs “inactive”.
As for `CCCCN(C)c1c(C)nc2ccc(C(=O)NCc3cccs3)cn12`, the figure is 20.4 µM (active).
With `Cc1cccc(/C=C/c2onc(C)c2S(=O)(=O)N2CCC(C(=O)N3CCC(C)CC3)CC2)c1`, the AC50 entry is “inactive”.
Take `C[C@H]1CN([C@@H](C)CO)C(=O)c2c(c3ccccc3n2C)-c2ccccc2CO[C@H]1CN(C)C`: the AC50 entry is “inactive”.
In the case of `Cc1c(O)ccc(NC(=O)/C=C/c2ccccc2)c1C`, the AC50 is above 39 µM.
As for `N#Cc1ccc(C(=O)N/N=C/c2cn(CC(=O)O)c3ccccc23)c(F)c1`, the entry is “inactive”.
`O=C(O)c1ccc2c(c1)N(Cc1cccc(F)c1)C(=O)CS2`: the AC50 result is “inactive”.
As for `O=C(NCCc1cccc(Cl)c1)c1ccc(Cl)c([N+](=O)[O-])c1`, the entry is “inactive”; as for `O=C(Nc1ccc(O)cc1)C1CCCN1S(=O)(=O)c1ccc(F)cc1` (stereo not drawn), 10.9 µM (active).
As for `CNC(=O)C1CCN(S(=O)(=O)c2c(C)noc2/C=C/c2ccccc2F)CC1`, the entry is “inactive”; as for `CSc1ccc(/C=N/N2CCN(Cc3ccc(Cl)cc3)CC2)cc1`, “inactive”; as for `CCC(=O)Nc1ccc2c(c1)OC[C@@H](C)N(C(=O)NC(C)C)C[C@@H](C)[C@@H](OC)CN(C)C2=O`, “inactive”.
For the molecule `CC(C)(C)OCC(O)CN1CCN(C(=O)c2ccccc2)CC1` (stereo not drawn), the AC50 result was “inactive”.
Consider `O=c1[nH][nH]c(=O)c2c1[nH]c(=S)n2Cc1ccccc1`, for which the AC50 entry is “inactive”.
For `CCN(CC)CCNC(=O)C1CCN(S(=O)(=O)c2c(C)noc2/C=C/c2ccccc2F)CC1`, the AC50 result is “inactive”.
To `CN1C(=O)CSc2ccc(NC(=O)N3CCc4ccccc43)cc21` belongs 20.2 µM (active).
Take `N#CCCN(C(=O)COC(=O)c1cc(=O)c2ccccc2o1)c1ccccc1`: the AC50 result was “inactive”.
With `O=C(O)c1cccnc1SCc1ccccc1Cl`, the AC50 result was “inactive”.
Take `COc1cc2[nH]c(=S)nc(NCCC(C)C)c2cc1OC`: the AC50 entry is “inactive”.
To `COc1cc(-c2noc(C)c2C#CC2(O)CCCCC2)cc(OC)c1OC` belongs “inactive”; to `Cc1cccc(N/N=C/c2ccncc2)c1`, 1.1 µM (active); to `Cc1ccc(NNC(=O)c2ccno2)c(C)c1`, 5.41 µM (active).
As for `Cc1ccc2c(c1)/C(=C/c1ccccc1C)C(=O)N2`, the entry is “inactive”.

One may read the AC50 as the midpoint of the concentration-response curve, whichever way the signal moves.
